# Reference: PubChem BioAssay (Tox21)
# Values without a mark were called inactive. Results filed as inconclusive are left out. A call without a number means that no potency is given here. Calls of active or inactive are those of the source. Unless noted, the call rests on the fitted dose curve; in most records, active means well fitted curve in the direction sought with a large enough effect in the repeat runs; inconclusive means weak or mixed curves; inactive means no such curve, though single readings can be large; an effect the other way counts as inactive or inconclusive.
# Columns and labels:
# [1] = qHTS assay to identify small molecule antagonists of the estrogen receptor alpha (ER-alpha) signaling pathway using the BG1 cell line in the presence of 0.1 nM 17-beta-estradiol - cell viability counter screen (AID 1259241); further: nearly all actives have a fitted effect of over 40% in size
# Summary of the method: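 Measures cytotoxicity alongside the ER-alpha antagonist readout: VM7Luc4E2 cells, charcoal-stripped serum, 0.1 nM 17beta-estradiol final, 22 hr compound incubation at 37C, CellTiter-Fluor fluorescence.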
# [2] = qHTS assay to identify small molecule antagonists of the androgen receptor (AR) signaling pathway using the MDA cell line in the presence of 0.5 nM R1881 - cell viability counter screen (AID 1259242); further: nearly all actives have a fitted effect of over 45% in size
# Summary of the method: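 Human breast carcinoma MDA-kb2 cells, cultured without CO2, receive compounds alongside 0.5 nM (final) R1881 agonist. After 16 hr at 37C, viability is taken as live-cell protease signal.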
# [3] = target: Androgen receptor (Homo sapiens) (UniProt P10275); assay: qHTS assay to identify small molecule antagonists of the androgen receptor (AR) signaling pathway using the MDA cell line in the presence of 0.5 nM R1881 (AID 1259243); further: nearly all actives have a fitted effect of over 50% in size; further: potency means the concentration at half of the fitted maximal effect
# Summary of the method: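 Cells: MDA-kb2 (MMTV-luc). Stimulus: 0.5 nM R1881. Time: 16 hr, 37C, no CO2. Detection: ONE-Glo luminescence after 30 min at RT.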
# [4] = qHTS assay to identify small molecule phospholipidosis (PLD) inducers (AID 1259344; active means well fitted curve in the direction sought with a large enough effect; an effect the other way counts as inactive or inconclusive)
# Summary of the method: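 Cells (HepG2, 900 per well) attach for 4 h, receive LipidTOX Red and compound together, incubate 24 h at 37 C, are fixed 30 min with paraformaldehyde/Hoechst, then imaged at one site per well.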
# [5] = qHTS assay to identify small molecule HDAC inhibitors (AID 1259364);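 further: wild-type HCT-116 cells with endogenous class I/II HDAC activity; top concentration of the series differs between compounds; nearly all actives have a fitted effect of over 45% in size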
# Summary of the method: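 After a 2 hr compound incubation (37C, 5% CO2), HCT-116 cells seeded at 1,500/well the day before received HDAC-Glo reagent; signal read as luminescence after 30 min at room temperature.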
# [6] = qHTS assay to identify small molecule HDAC inhibitors - cell viability counter screen (AID 1259365); further: series mostly up to about 92 µM; nearly all actives have a fitted effect of over 50% in size
# Summary of the method: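 Following a 2hr exposure of overnight-plated wild-type HCT-116 cells to DMSO-delivered compounds, CellTiter-Glo was added and luminescence recorded after 30min at room temperature.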
# [7] = qHTS assay to identify small molecule agonists of the sonic hedgehog signaling (Shh) pathway - cell viability counter screen (AID 1259366); further: nearly all actives have a fitted effect of over 50% in size
# Summary of the method: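 After a 4hr attachment at 37C, NIH/3T3 cells bearing an integrated Gli1-driven luciferase reporter were dosed with compounds. Treatment lasted 24hr, with the final hour including CellTiter-Fluor for a fluorescence viability measurement.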
# [8] = qHTS assay to identify small molecule antagonists of the sonic hedgehog signaling (Shh) pathway - cell viability counter screen (AID 1259367); further: nearly all actives have a fitted effect of over 55% in size
# Summary of the method: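 Cytotoxicity was assessed in parallel with Shh reporter activity by measuring live-cell protease fluorescence (CellTiter-Fluor) in NIH/3T3 cells stably carrying Gli1-Luc, treated with compound under conditioned medium stimulation for 23 hr plus 1 hr reagent incubation.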
# [9] = qHTS assay to identify small molecule agonists of the sonic hedgehog signaling (Shh) pathway (AID 1259368; calls by dose curve;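 further: NIH/3T3-derived 3T3Gli1-Luc cells carrying a stable Gli1-driven firefly luciferase reporter; series mostly up to about 92 µM; nearly all actives have a fitted effect of over 15% in size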)
# Summary of the method: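 Stable NIH/3T3 Gli1-Luc reporter clone; 24 hr cpd exposure after a 4 hr settling period; luminescence endpoint.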
# [10] = qHTS assay to identify small molecule antagonists of the sonic hedgehog signaling (Shh) pathway (AID 1259369; calls by dose curve; further: nearly all actives have a fitted effect of over 45% in size)
# Summary of the method: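 Gli1 transcriptional reporter (firefly Luc) in NIH/3T3 background, conditioned-medium activated. 24hr exposure, luminescence endpoint.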
# [11] = target: Estrogen receptor beta (Homo sapiens) (UniProt Q92731); assay: qHTS assay to identify small molecule agonists of the estrogen receptor beta (ER-beta) signaling pathway (AID 1259377; active means well fitted activation curve with a large enough effect in the signal ratio in the repeat runs, not every such curve was filed as active; the % refers to the signal ratio)
# Summary of the method: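 In HEK293T cells bearing a UAS-beta-lactamase reporter under ER-beta control, DMSO-delivered compounds were incubated for 16 hr at 37C. Activity was detected as fluorescence 2 hours after LiveBLAzer B/G FRET substrate addition.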
# [12] = target: Estrogen receptor beta (Homo sapiens) (UniProt Q92731); assay: qHTS assay to identify small molecule antagonists of the estrogen receptor beta (ER-beta) signaling pathway (AID 1259378; active means well fitted inhibition curve with a large enough effect in the signal ratio in the repeat runs, not every such curve was filed as active; the % refers to the signal ratio)
# Summary of the method: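 ER-beta-UAS-bla HEK293T (GripTite) cells in 2% charcoal-stripped FBS medium were preincubated 6 hr at 37C, dosed with compound, then stimulated with 1 nM E2 (final) for 16 hr; beta-lactamase reporter read by B/G FRET fluorescence after 2 hr substrate loading.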
# [13] = qHTS assay to identify small molecule agonists of the androgen receptor (AR) signaling pathway in the presence of an antagonist - cell viability counter screen (AID 1259379);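 further: MDA-kb2 human breast cancer cells carrying an MMTV luciferase reporter; series mostly up to about 92 µM; nearly all actives have a fitted effect of over 25% in size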
# Summary of the method: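 Counter screen for cell viability run in parallel with the AR agonist-mode luciferase assay. MDA-kb2 cells were co-treated with nilutamide (3.0uM final) and compounds, then incubated 16 hr at 37C, and CellTiter-Fluor fluorescence was measured.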
# [14] = qHTS assay to identify small molecule agonists of the estrogen receptor beta (ER-beta) signaling pathway - cell viability counter screen (AID 1259380); further: nearly all actives have a fitted effect of over 30% in size
# Summary of the method: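 In this qHTS counter screen, HEK293T cells carrying an ER-beta/UAS beta-lactamase reporter, grown in 2% charcoal-stripped FBS, received compound for 16 hr; ATP-based CellTiter-Glo luminescence was then read after 30 min at room temperature.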
# [15] = target: Androgen receptor (Homo sapiens) (UniProt P10275); assay: qHTS assay to identify small molecule agonists of the androgen receptor (AR) signaling pathway in the presence of an antagonist (AID 1259381; calls by dose curve; further: nearly all actives have a fitted effect of over 15% in size)
# Summary of the method: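 AR antagonist background: nilutamide 3.0uM final. Cell line: MDA-kb2, MMTV-driven luciferase, responsive to both AR and GR. Exposure 16hr, 37C, no CO2; ONE-Glo luminescence.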
# [16] = qHTS assay to identify small molecule antagonists of the estrogen receptor beta (ER-beta) signaling pathway - cell viability counter screen (AID 1259382); further: series mostly up to about 92 µM; nearly all actives have a fitted effect of over 55% in size
# Summary of the method: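 HEK293T ER-beta-UAS-bla, 2% charcoal-stripped FBS; compounds + 1nM E2 16 hr 37C; CellTiter-Glo luminescence, 30 min RT.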
# [17] = qHTS assay to identify small molecule agonists or antagonists of the thyroid stimulating hormone receptor (TSHR) signaling pathway - wild type cell line counter screen (AID 1259384; calls by dose curve)
# Summary of the method: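 Wild-type HEK293 cells were plated 18 h at 37 C/5% CO2, pin-dosed with compound plus Ro20-1724 medium, held 30 min at room temperature, then given cAMP-d2 and anti-cAMP-cryptate; fluorescence was read after 1 h. Fifteen concentrations, triplicate.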
# [18] = target: Thyrotropin receptor (Homo sapiens) (UniProt P16473); assay: qHTS assay to identify small molecule antagonists of the thyroid stimulating hormone receptor (TSHR) signaling pathway (AID 1259385; calls by dose curve; further: nearly all actives have a fitted effect of over 20% in size)
# Summary of the method: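 TSHR-HEK293 cells were plated and held 18 h at 37C/5% CO2, then given compound plus Ro20-1724 and stimulated with TSH at 1.5 ng/mL final. After 30 min at room temperature, cAMP was detected with cAMP-d2/anti-cAMP-cryptate (1 h) by fluorescence.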
# [19] = target: Estrogen receptor (Homo sapiens) (UniProt P03372); assay: qHTS assay to identify small molecule antagonists of the estrogen receptor alpha (ER-alpha) signaling pathway using the BG1 cell line in the presence of 0.1 nM 17-beta-estradiol (AID 1259244); further: nearly all actives have a fitted effect of over 50% in size
# Summary of the method: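 Seeding of stripped-serum-adapted VM7Luc4E2 cells, 24 h attachment, compound transfer, then 0.1 nM final 17beta-estradiol; after 22 h incubation, ONE-Glo reagent and luminescence reading.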
# [20] = target: Estrogen receptor (Homo sapiens) (UniProt P03372); assay: qHTS assay to identify small molecule agonists of the estrogen receptor alpha (ER-alpha) signaling pathway in the presence of an antagonist (AID 1259383; calls by dose curve; further: top concentration of the series differs between compounds; nearly all actives have a fitted effect of over 15% in size)
# Summary of the method: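 ER-alpha agonism measured under antagonist challenge: 10.0nM ICI-182,780 (final) plus compound, 15 concentrations, 22hr, VM7Luc4E2 ERE-luciferase cells. Read by luminescence.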
# Chain of Estrogen receptor (Homo sapiens) (P03372 whole entry, looked up): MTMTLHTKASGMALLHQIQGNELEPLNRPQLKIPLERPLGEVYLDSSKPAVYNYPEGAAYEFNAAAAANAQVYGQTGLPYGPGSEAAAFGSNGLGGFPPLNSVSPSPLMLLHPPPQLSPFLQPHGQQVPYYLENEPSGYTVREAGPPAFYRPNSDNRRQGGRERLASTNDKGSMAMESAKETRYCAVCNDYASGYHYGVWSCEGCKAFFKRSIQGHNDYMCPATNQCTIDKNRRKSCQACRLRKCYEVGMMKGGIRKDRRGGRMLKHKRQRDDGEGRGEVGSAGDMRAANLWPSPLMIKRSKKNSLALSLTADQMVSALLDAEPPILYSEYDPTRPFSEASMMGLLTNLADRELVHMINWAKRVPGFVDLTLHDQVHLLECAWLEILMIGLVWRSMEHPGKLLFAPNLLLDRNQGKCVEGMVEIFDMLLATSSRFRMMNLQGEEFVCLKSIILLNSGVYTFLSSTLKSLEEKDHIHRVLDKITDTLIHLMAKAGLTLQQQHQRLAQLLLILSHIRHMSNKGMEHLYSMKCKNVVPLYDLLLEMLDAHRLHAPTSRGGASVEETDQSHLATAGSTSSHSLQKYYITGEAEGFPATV
# Chain of Estrogen receptor beta (Homo sapiens) (Q92731 whole entry, looked up): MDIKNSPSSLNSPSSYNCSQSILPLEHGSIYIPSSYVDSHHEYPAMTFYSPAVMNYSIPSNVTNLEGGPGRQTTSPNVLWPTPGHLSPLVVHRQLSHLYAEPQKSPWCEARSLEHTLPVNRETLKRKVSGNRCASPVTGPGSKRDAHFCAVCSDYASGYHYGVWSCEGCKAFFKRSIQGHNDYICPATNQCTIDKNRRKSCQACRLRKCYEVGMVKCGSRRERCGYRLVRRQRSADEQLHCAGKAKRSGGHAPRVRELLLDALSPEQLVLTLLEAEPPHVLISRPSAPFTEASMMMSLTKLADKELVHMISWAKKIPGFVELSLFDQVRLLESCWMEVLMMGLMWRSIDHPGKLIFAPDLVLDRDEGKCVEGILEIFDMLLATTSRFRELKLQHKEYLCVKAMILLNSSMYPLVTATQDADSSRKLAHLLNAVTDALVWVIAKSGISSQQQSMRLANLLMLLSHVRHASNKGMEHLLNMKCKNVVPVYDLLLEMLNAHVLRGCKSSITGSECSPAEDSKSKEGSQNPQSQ
# Chain of Androgen receptor (Homo sapiens) (P10275 whole entry, looked up): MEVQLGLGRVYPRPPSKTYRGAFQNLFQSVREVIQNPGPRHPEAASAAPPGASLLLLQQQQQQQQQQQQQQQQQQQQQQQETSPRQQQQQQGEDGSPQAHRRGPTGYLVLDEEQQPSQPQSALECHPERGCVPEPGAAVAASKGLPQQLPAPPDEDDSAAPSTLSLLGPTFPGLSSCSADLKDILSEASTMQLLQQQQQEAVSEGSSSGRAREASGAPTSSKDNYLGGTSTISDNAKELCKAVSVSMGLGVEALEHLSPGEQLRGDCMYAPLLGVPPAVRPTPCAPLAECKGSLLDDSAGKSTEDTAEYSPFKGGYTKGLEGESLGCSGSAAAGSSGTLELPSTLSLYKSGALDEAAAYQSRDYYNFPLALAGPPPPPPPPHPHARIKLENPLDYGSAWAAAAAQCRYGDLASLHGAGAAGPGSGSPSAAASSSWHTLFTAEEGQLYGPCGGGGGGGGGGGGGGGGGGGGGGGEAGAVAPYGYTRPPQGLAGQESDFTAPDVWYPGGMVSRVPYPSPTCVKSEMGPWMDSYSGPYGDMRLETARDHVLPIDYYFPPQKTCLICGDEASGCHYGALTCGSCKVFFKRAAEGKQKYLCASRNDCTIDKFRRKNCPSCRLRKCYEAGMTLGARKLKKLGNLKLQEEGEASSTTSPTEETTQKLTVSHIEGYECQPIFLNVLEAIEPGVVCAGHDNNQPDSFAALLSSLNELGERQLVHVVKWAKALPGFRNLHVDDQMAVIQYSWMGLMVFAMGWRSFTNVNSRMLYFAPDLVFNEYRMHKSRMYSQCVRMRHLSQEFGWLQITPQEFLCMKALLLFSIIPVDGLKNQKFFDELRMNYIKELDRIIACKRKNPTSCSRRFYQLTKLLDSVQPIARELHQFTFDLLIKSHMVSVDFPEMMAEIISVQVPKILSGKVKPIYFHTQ
# Chain of Thyrotropin receptor (Homo sapiens) (P16473 whole entry, looked up): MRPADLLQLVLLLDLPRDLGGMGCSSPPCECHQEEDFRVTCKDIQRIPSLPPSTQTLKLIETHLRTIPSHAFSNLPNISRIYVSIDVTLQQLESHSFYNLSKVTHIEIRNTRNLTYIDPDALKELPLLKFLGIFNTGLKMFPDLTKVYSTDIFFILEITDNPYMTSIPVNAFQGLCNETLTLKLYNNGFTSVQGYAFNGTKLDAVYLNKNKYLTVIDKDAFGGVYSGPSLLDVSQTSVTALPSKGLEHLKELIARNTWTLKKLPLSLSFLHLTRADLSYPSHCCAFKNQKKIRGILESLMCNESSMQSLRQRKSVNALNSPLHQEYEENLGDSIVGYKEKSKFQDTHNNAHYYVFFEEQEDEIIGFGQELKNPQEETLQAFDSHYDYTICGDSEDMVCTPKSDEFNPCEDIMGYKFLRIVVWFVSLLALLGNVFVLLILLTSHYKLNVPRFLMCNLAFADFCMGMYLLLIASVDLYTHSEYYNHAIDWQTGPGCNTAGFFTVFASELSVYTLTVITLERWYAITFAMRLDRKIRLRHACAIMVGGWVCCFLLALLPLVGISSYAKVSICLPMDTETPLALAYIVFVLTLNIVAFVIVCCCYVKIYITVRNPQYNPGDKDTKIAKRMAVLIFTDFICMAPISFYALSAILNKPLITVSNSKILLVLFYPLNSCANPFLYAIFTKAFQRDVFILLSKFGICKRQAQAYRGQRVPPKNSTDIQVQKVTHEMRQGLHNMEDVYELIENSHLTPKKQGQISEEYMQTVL
smiles,measurement,setting,value
CC[N+](CC)(CC)CCOc1cccc(OCC[N+](CC)(CC)CC)c1OCC[N+](CC)(CC)CC,outcome,[1],inactive
same,outcome,[2],inactive
same,Potency,[3],inactive
same,outcome,[4],inactive
same,Potency,[5],inactive
same,outcome,[6],inactive
same,Potency,[7],inactive
same,Potency,[8],inactive
same,outcome,[9],inactive
same,Potency,[10],inactive
same,Potency,[11],inactive
same,Potency,[12],inactive
same,Potency,[13],inactive
same,Potency,[14],inactive
same,Potency,[15],inactive
same,outcome,[16],inactive
same,outcome,[17],inactive
same,outcome,[18],inactive
CC(C)C1CCC(O)CC1 (stereo not drawn),outcome,[1],inactive
same,outcome,[2],inactive
same,Potency,[3],inactive
same,Potency,[5],inactive
same,outcome,[6],inactive
same,Potency,[7],inactive
same,Potency,[8],inactive
same,outcome,[9],inactive
same,Potency,[10],inactive
same,Potency,[11],inactive
same,Potency,[12],inactive
same,Potency,[13],inactive
same,Potency,[14],inactive
same,Potency,[15],inactive
same,outcome,[16],inactive
same,outcome,[17],inactive
Cc1ccc(-c2ncc(Cl)cc2-c2ccc(S(C)(=O)=O)cc2)cn1,outcome,[1],inactive
same,outcome,[2],inactive
same,Potency,[3],inactive
same,outcome,[19],inactive
same,outcome,[4],inactive
same,Potency,[5],inactive
same,outcome,[6],inactive
same,Potency,[7],inactive
same,Potency,[8],inactive
same,outcome,[9],inactive
same,Potency,[10],inactive
same,Potency,[11],inactive
same,Potency,[12],inactive
same,Potency,[13],inactive
same,Potency,[14],inactive
same,Potency,[15],inactive
same,outcome,[16],inactive
same,outcome,[20],inactive
same,outcome,[17],inactive
same,outcome,[18],inactive
NC(=O)NC1N=C([O][Al])NC1=O (stereo not drawn),outcome,[1],inactive
same,outcome,[2],inactive
same,Potency,[3],inactive
same,Potency,[5],inactive
same,outcome,[6],inactive
same,Potency,[7],inactive
same,Potency,[8],inactive
same,outcome,[9],inactive
same,Potency,[10],inactive
same,Potency,[13],inactive
same,Potency,[14],inactive
same,Potency,[15],inactive
same,outcome,[16],inactive
same,outcome,[17],inactive
same,outcome,[18],inactive
O=C(c1ccccc1O)c1ccccc1O,outcome,[1],inactive
same,outcome,[2],inactive
same,Potency,[3],24.1 µM (active)
same,Potency,[5],inactive
same,outcome,[6],inactive
same,Potency,[7],inactive
same,Potency,[8],inactive
same,outcome,[9],inactive
same,Potency,[11],inactive
same,Potency,[13],inactive
same,Potency,[14],inactive
same,Potency,[15],inactive
same,outcome,[16],inactive
same,outcome,[20],inactive
same,outcome,[17],inactive
O=S(=O)(O)c1cc(O)c(O)c(S(=O)(=O)O)c1,outcome,[1],inactive
same,outcome,[2],inactive
same,Potency,[3],inactive
same,Potency,[5],inactive
same,outcome,[6],inactive
same,Potency,[7],inactive
same,Potency,[8],inactive
same,outcome,[9],inactive
same,Potency,[10],inactive
same,Potency,[11],inactive
same,Potency,[12],inactive
same,Potency,[13],inactive
same,Potency,[14],inactive
same,Potency,[15],inactive
same,outcome,[16],inactive
same,outcome,[20],inactive
CCC(C(=O)NC(=O)NC(C)=O)c1ccccc1 (stereo not drawn),outcome,[1],inactive
same,outcome,[2],inactive
same,outcome,[19],inactive
same,PLD induction,[4],-2.71% [at 7.66 µM]
same,Potency,[5],inactive
same,outcome,[6],inactive
same,Potency,[7],inactive
same,Potency,[8],inactive
same,outcome,[9],inactive
same,Potency,[10],inactive
same,Potency,[11],inactive
same,Potency,[12],inactive
same,Potency,[13],inactive
same,Potency,[14],inactive
same,outcome,[16],inactive
same,outcome,[20],inactive
same,outcome,[17],inactive
same,outcome,[18],inactive
